This note sets out measurements from PubChem BioAssay AID488841 (Sanford-Burnham Center for Chemical Genomics, 2010).

Usually inhibition stands for the drop in the measured response relative to a control, in per cent.

Among all 1,400 compounds or so, about 380 (27%) were called active. The list shows a part of the results. Values without a mark were called inactive.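 The calls were made as follows: active = mean inhibition above 50% across duplicate retests at 10 µM; inactive = the rest.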

The assay is described as follows: inhibition of NALP1/ASC/caspase-1 reporter signal in yeast, confirmation, NALP1 inhibitor project, S. cerevisiae, luminescence, single concentration (AID 488841).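 Also: plate controls were DMSO in galactose medium for no effect and cells in plain SD medium for full effect.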 The settings on record: S. cerevisiae NALP1/ASC/Caspase-1 reporter, beta-gal luminescence; at 10 µM; hits give high values.
With `O=C(Nc1cccc(-c2cn3ccccc3n2)c1)c1cccc(Cl)c1`, the inhibition was 39.9%.
Consider `c1ccc(COc2ccc(OCCN3CCCCC3)cc2)cc1`, for which the inhibition is 35.1%.
As for `CCOC(=O)c1sc(NC(=O)Nc2cccc(Cl)c2)cc1C`, the inhibition is 5.75%.
Consider `CCCCCOc1ccc(Cn2ccnc2)cc1[N+](=O)[O-]`, for which the inhibition was 43%.
Consider `COC(=O)c1ccc(C(=O)OC)c(NC(=O)CN2CCN(c3ccccc3OC)CC2)c1`, for which the inhibition is 38.4%.
For `Cc1cc(Cl)c(OCCCn2ccnc2)c(Br)c1`, the inhibition was 38.1%.
Take `O=[N+]([O-])/C(C(=C(Cl)Cl)N1CCN(Cc2ccccc2)CC1)=C1\NCCN1Cc1ccc(Cl)nc1`: the inhibition is 35.4%.
`O=C1/C(=C/c2ccco2)Cc2ccccc21`: the inhibition was 38.1%.
Under `COc1cccc(NC(=O)Cn2cnc3sc(C)c(S(=O)(=O)N4CCCCC4)c3c2=O)c1` stands 20.9%; under `Nc1ccccc1-c1nc2ccccc2[nH]1`, 71.9% (active).
For the compound `Cc1cc(Nc2ccccc2)nc2cc(O)ccc12`, the inhibition is 84.7% (active).
Consider `CNC(=O)C(NC(=O)c1ccccc1)=C(C)C`, for which the inhibition was 30.4%.
On to `O=C(CNC(c1ccccc1)c1ccccc1)Nc1c(F)cccc1F`, for which the inhibition was 26.1%.
Consider `CC1CCCN(CCC(=O)c2ccc(Br)cc2)C1` (stereo unspecified), for which the inhibition was 28.8%.
Regarding `COc1ccc(N2C(=O)C3[C@@H](C2=O)C2(Cl)C(Cl)=C(Cl)C3(Cl)C2(OC)OC)cc1` (stereo partly specified), the inhibition is 42%.
In the case of `CC1CCCCN1C(=S)Nc1ccc2nc3n(c(=O)c2c1)CCCCC3` (stereo unspecified), the inhibition was 35%.
On to `CCCCCCCCCCCCCCCCn1cc[n+](C)c1`, for which the inhibition is 84.8% (active).
Take `CC(C)(C)c1nnc(N/N=C/c2cc(Br)ccc2O)n(N)c1=O`: the inhibition was 53.5% (active).
Under `CC(C)C(C(=O)O)N1C(=O)/C(=C/c2cccn2C)SC1=S` (stereo unspecified) stands 42.4%; under `N#CC1(C#N)CC(C=O)=C(N)C1(C#N)CC(=O)C12CC3CC(CC(C3)C1)C2` (stereo unspecified), 36.1%.
Regarding `CC1CCN(C(=O)/C=C/c2ccc(C(C)(C)C)cc2)CC1`, the inhibition is 54.6% (active).
As for `Cc1c(-c2nc(N)nc(Nc3ccccc3)n2)oc2ccccc12`, the inhibition is 37.3%.
On to `Cc1ccc(CN2CCN(/N=C/c3ccc(C(F)(F)F)cc3)CC2)c(C)c1`, for which the inhibition was 49%.
With `N/C(Cc1ccccc1)=N\OC(=O)c1cccc2ccccc12`, the inhibition was 39.9%.
Take `O=C(CCc1nc2ccccc2s1)Nc1ccccc1`: the inhibition was 77.9% (active).
On to `N#Cc1ccc(Oc2nc(Nc3ccc(F)cc3)nc(N3CCCC3)n2)cc1`, for which the inhibition was 29.6%.
Turning to `O=C(CC(O)(C(F)(F)F)C(F)(F)F)Nc1ccc(Cl)c(Cl)c1`, the inhibition is 98.8% (active).
Regarding `COC(=O)CSC1=C(C#N)C(=O)NC(c2ccccc2)S1` (stereo unspecified), the inhibition was 28.1%.
On to `C=CCNCCOc1ccc(C(C)(C)c2ccccc2)cc1`, for which the inhibition is 60.4% (active).
For the compound `CC(=O)Nc1ccc(C(=O)CSc2nnc(Cc3ccccc3)o2)cc1`, the inhibition was 11.8%.
The same measure for `O=C(Nc1cccc(-c2nc3ncccc3o2)c1)c1cc2ccccc2o1`: 46.4%; for `CC1=CCC2C(=O)N(Cc3ccccc3)C(=O)C2C1` (stereo unspecified): 24.9%; for `Cc1ccc(S(=O)(=O)N(C(=O)c2ccncc2)c2ccc(OC(=O)c3ccncc3)c3ccccc23)cc1`: 28.8%.
Turning to `COC(=O)c1ccc(C(=O)OC)c(NC(=O)COC(=O)C2CCCCC2)c1`, the inhibition was 7%.
The same measure for `Cc1cc(/C=C2/SC(=S)N(c3ccc([N+](=O)[O-])cc3)C2=O)c(C)n1-c1cccnc1`: 34.9%.
Take `COc1ccc(OC)c(/C=c2\sc3nc(-c4cccs4)nn3c2=O)c1`: the inhibition is 28.1%.
Take `COC(=O)c1ccccc1NC(=O)C1CCCN(S(=O)(=O)c2ccc(OC)cc2)C1` (stereo unspecified): the inhibition was 66.3% (active).
As to `CCc1ccc(CC(=S)N2CCOCC2)cc1`, the inhibition was 42.3%.
Turning to `Cc1cccc(Oc2nc(CN3CCOCC3)nc3sc4c(c23)CCCC4)c1`, the inhibition was 51.5% (active).
Consider `Cc1ccc2cc(CN(Cc3ccco3)C(=O)NC3CCCCC3)c(=O)[nH]c2c1C`, for which the inhibition is 18.7%.
With `COc1ccc(Cl)cc1C(=O)O/N=C(\N)c1ccc(Cl)cc1`, the inhibition was 35.3%.
For `CC(=O)N1N=C(c2ccc3ccccc3c2)OC1(C)C`, the inhibition is 77.3% (active).
Take `Cc1cc(N/N=C/c2cccc(Cl)c2)nc(NCc2ccccc2)n1`: the inhibition is 44.8%.
`CN1c2ccccc2-c2nc3ccccc3n2C1c1cccs1` (stereo unspecified): the inhibition was 26.3%.
The same measure for `COc1cccc(CN2CCC(C(=O)N3CCN(c4ccccc4F)CC3)CC2)c1OC`: 37.2%.
As for `COc1cc(NC(=O)c2cccs2)cc(OC)c1`, the inhibition is 78.8% (active).
With `COc1ccc(CN2CC(C(=O)NCCN3CCN(c4ccccc4F)CC3)CC2=O)cc1` (stereo unspecified), the inhibition was 32%.
In the case of `CCOC(=O)C1(Cc2ccc(OC)cc2)CCN(C(=O)CCc2cnccn2)CC1`, the inhibition is 25.1%.
Under `Cc1cs/c(=N\N=C\c2ccccc2)n1Cc1ccco1` stands 32.1%; under `CCn1c(COc2ccccc2C)nnc1SCC(=O)N1CCN(c2ccccc2)CC1`, 20.6%.
On to `Cc1nc(N)sc1N=Nc1ccc(Br)cc1`, for which the inhibition was 50.6% (active).
For the compound `O=c1c(F)cn(C2CCCO2)c(=O)n1Cc1c(F)cccc1Cl` (stereo unspecified), the inhibition is 26.9%.
Consider `Clc1ccc(SCCCCN2CCOCC2)cc1`, for which the inhibition is 33%.
As for `COc1ccccc1NC(=O)C1=C(C)NC(=O)NC1c1cccs1` (stereo unspecified), the inhibition is 27.1%.
As for `COc1ccc(NCc2ccc([N+](=O)[O-])s2)cc1`, the inhibition was 14.8%.
`Cc1ccc2c(c1)c1c3n2CCCNC3CCC1` (stereo unspecified): the inhibition is 43.8%.
`O=C1/C(=C/c2ccccc2)CCCc2ccccc21`: the inhibition was 57.9% (active).
On to `Cc1cccc2sc(N(CCCN(C)C)C(=O)c3sc4ccccc4c3Cl)nc12`, for which the inhibition is 35.9%.
For `CC1CCCN(c2nc(NCc3ccco3)nc(N)c2[N+](=O)[O-])C1` (stereo unspecified), the inhibition was 55.1% (active).
Take `CC(=O)n1cc(-c2ccncc2)c2ccccc21`: the inhibition was 46.6%.
Under `OC(CNCCc1ccc(C(F)(F)F)cc1)COc1cccc2ccccc12` (stereo unspecified) stands 65.5% (active).
As to `O=C(N/N=C/c1ccncc1)c1cc2ccccc2o1`, the inhibition is 47.5%.
On to `CC(C)CC(=O)N1CCN(c2ccc([N+](=O)[O-])cc2Cl)CC1`, for which the inhibition is 37.5%.
Consider `COc1ccc(C(=O)Cn2c(C(=O)/C=C/c3ccccc3)nc3ccccc32)cc1`, for which the inhibition was 25.8%.
Turning to `CC1CCN(CCOc2cccc(Br)c2)CC1`, the inhibition is 36%.
On to `O=C(O)CC(Cn1cnnn1)c1ccccc1` (stereo unspecified), for which the inhibition is 25.9%.
Regarding `CCCCCCC1CCC(C(=O)Nn2c(C)nc3ccccc3c2=O)CC1` (stereo unspecified), the inhibition was 44.8%.
Regarding `O=C(Nc1nc2ccccc2s1)C1c2ccccc2Oc2ccccc21`, the inhibition was 45.9%.
As to `Cc1cccc(N2Cc3ccccc3C2=NC(=O)c2ccc(Cl)nc2)c1`, the inhibition was 26.5%.
Turning to `COc1ccccc1-c1nnc2sc(COc3ccc(Cl)cc3)nn12`, the inhibition was 49.2%.
As for `FC(F)(F)C(F)(F)c1nnc2ccc(-n3ccnc3)nn12`, the inhibition was 23%.
The same measure for `COc1ccc(NC(=S)N(C(C)C)C2CCN(C(C)C)CC2)cc1Cl`: 21.6%; for `O=C1/C(=C/c2cccnc2)SC(=S)N1C1CCS(=O)(=O)C1` (stereo unspecified): 44.6%; for `Cc1sc(-c2ccncc2)nc1OC(=O)c1ccccc1`: 47.5%.
Turning to `O=C(Nc1ccc(Cl)cc1)C1=Cc2ccccc2OC1`, the inhibition is 48.8%.
Turning to `Cc1ccc2nc(-c3ccc(NC(=O)CN(c4ccccc4C)S(C)(=O)=O)cc3)sc2c1`, the inhibition is 37.2%.
On to `CC1CN(S(=O)(=O)c2ccc(C(=O)Nc3nc(-c4cc5ccccc5o4)cs3)cc2)CC(C)O1` (stereo unspecified), for which the inhibition was 30.1%.
Turning to `COC(=O)c1c(S(=O)(=O)NCc2ccccc2)sc(C(=O)O)c1C`, the inhibition was 22%.
In the case of `CCOC(=O)COc1ccc2ccccc2c1/C=C/[N+](=O)[O-]`, the inhibition is 99.7% (active).
As to `S=C(NCCCc1ccccc1)Nc1ccc(Cl)cc1`, the inhibition is 86.3% (active).
Take `CCCNC(=O)c1nnsc1S(=O)(=O)c1ccc(Cl)cc1`: the inhibition is 95% (active).
With `COc1ccc(CCNC(=O)CN2CCC(C)CC2)cc1OC`, the inhibition is 22.5%.
Regarding `OCCN(CCO)c1ncnc2c1oc1ccc(Br)cc12`, the inhibition was 31.3%.
Under `Cc1noc(C)c1S(=O)(=O)N1CCC(C(=O)N2CCC(N3CCCCC3)CC2)CC1` stands 22.1%.
Turning to `COc1ccc(N2CCN(CC(=O)NC(=O)NCc3ccco3)CC2)cc1`, the inhibition was 28.6%.
Take `N#C/C(=C/c1cccs1)c1nc2ccccc2[nH]1`: the inhibition was 89% (active).
As for `CCN(CC1COc2ccccc2O1)S(=O)(=O)c1ccc(C)cc1` (stereo unspecified), the inhibition is 39.2%.
Under `Cc1sc(N)nc1-c1ccc(Oc2ccccc2)cc1` stands 61.1% (active); under `O=C(NC(=O)N1CCN(c2ccc(F)cc2)CC1)c1ccccc1`, 32.6%.
Turning to `O=C(NCCc1csc(-c2ccccc2)n1)c1ccc(Br)o1`, the inhibition is 57.4% (active).
The same measure for `CCCCC(=O)Nc1ccc(C(=O)NNC(=S)NC(=O)c2ccco2)cc1`: 42.2%; for `COCC(=O)n1nc(-c2ccc(Cl)cc2)nc1NCc1ccc(F)cc1`: 49.8%; for `CN(C=[N+](C)C)c1cccc2c1C(=O)c1ccccc1C2=O`: 37%.
Under `COc1ccc(C(=O)c2c(C(F)(F)F)oc3c2C(=O)c2ccccc2C3=O)cc1` stands 22.6%; under `O=C(Nc1ccc2nc3n(c(=O)c2c1)CCCC3)c1cc([N+](=O)[O-])ccc1F`, 64.8% (active).
With `Oc1c(Br)cc(Br)cc1C=Nc1cccnc1`, the inhibition is 36.4%.
Take `CCc1cc(OCCCCNCc2ccccc2)ccc1Cl`: the inhibition is 43.2%.
With `O=C(Cc1noc2ccccc12)Nc1ccc(Cl)cc1`, the inhibition was 55.3% (active).
In the case of `CNc1ccccc(-c2ccc3ccccc3n2)c1=O`, the inhibition was 24.8%.
For the compound `CCOc1nc(-c2ccccc2Cl)ccc1C#N`, the inhibition was 42.2%.
As to `O=C(c1ccc(COc2ccccc2Br)cc1)N1CCCCC1`, the inhibition was 36.5%.
